40 compounds from PubChem BioAssay (EPA / NIEHS) can be followed below.

Active and inactive are the calls of the source. Rule for the calls: active = hit-call score of the fitted dose curve at least 0.9, where 1 is the maximum; inactive = score below 0.9.

Read-out in this assay: ABC Transporter (ABCC2), ABCC2 (gene 1244)
The assay can be described thus: LTEA_HepaRG_ABCC2: Life Technologies and Expression Analysis (LTEA) Assay for ABC Transporter (ABCC2) using HepaRG (AID 2283464). Conditions: mRNA level, 48 h; actives raise or lower the signal. The protocol: LTEA_HepaRG is a cell based, multiplexed-readout assay that uses HepaRG, a human liver cell line, with measurements taken at 48 hours after chemical dosing on a 96-well plate.LTEA_HepaRG_ABCC2 is one of 102 assay component(s) measured in the LTEA HepaRG cell culture assay. It is a marker of Steatosis/NR mediated transport.Data from the assay component LTEA_HepaRG_ABCC2 was analyzed into 1 endpoint. This assay endpoint, LTEA_HepaRG_ABCC2, was analyzed with bidirectional fitting relative to DMSO as the negative control and baseline of activity. Using a type of inducible reporter, measures of mRNA induction for gain or loss-of-signal activity can be used to understand regulation of transcription factor activity. To generalize the intended target to other relatable targets, this assay endpoint is annotated to the transporter intended target family, where the subfamily is ABC transporter.
A total of 1060 chemcials from the ToxCast library were tested in eight-point concentration-response experiments. Cell culture and cytotoxicity assays were conducted at Thermo Fisher Scientific's Custom Services facility (Madison, WI). A single lot of human HepaRG cells (Thermo Fisher Scientific, Frederick, MD) was used for the cell culture experiments. 96-well format collagen type I coated plates of human HepaRG cells were prepared using established methods. Briefly, cryopreserved HepaRG cells were thawed, plated at a density of approximately 100,000 cells/well in HepaRG Thaw, Plate, and General Purpose media (HPRG770, Thermo Fisher Scientific), and incubated for 48 hours. 0.5% DMSO was selected as vehicle control to balance the requisite need of DMSO in HepaRG cultures to maintain differentiation (for example, baseline metabolism, proportions of hepatocytes vs. cholangiocytes), while enabling further hepatic receptor pathway activation (for example, PXR and CAR) in response to chemical exposure. 48 hours after plating, the culture medium was replaced with HepaRG Serum-Free Incudtion Media. Cells were exposed to each test chemical in duplicate and maintained in CO2 incubators for another 48 hours. Chemical plates were thawed to room temperature and 200x concentrations of treatment groups were prepared. 8-point conentration-reponse curves were made with the highest exposure at 100 uM, followed by half-log dilutions, all in 0.5% DMSO. Each test plate contained variouse controls, induction positive controls (1mM phenobarbital), cytotoxicity positive controls ([…] aflatoxin B1), vehicle controls (0.5% DMSO), and total lysis controls (0.5% DMSO). Cell morphology images were taken using an Essen IncuCyte FLR automated microscope, with six 96-well plates imaged in about 24 minutes. Images were captured and exported and JPEG files. Spent culture media was transfered to black-well plates for the LDH assay, and remaining media was sorted at -80 C for later use. Cells were treated with RLT buffer and frozen until shipped for gene expression analysis. Total RNA was isolated from the cell suspension in 75 uL of Buffer RLT (Qiagen, Germantown, MD 20874) by Quintiles/Expression Analysis (Durham, NC) using a custom isolation procedure. Total RNA from each plate well was transferred to a preamplification plate. Fluidigm's 96.96 Dynamic ArrayTM (Fluidigm, Amsterdam, the Netherlands) technology was used for gene expression analyses by quantitative reverse transcription polymerase chain reaction (qRT-PCR, performed by Quintiles/Expression Analysis, Durham, NC)89. Standard TaqManTM Assays (Applied Biosystems/ThermoFisher Scientific, Foster City, CA) were used to assess the expression of 93 genes selected based on their selectivity and sensitivity to important hepatic receptors known to be modulated by environmental chemicals; importance in human hepatocyte functionality; and hepatotoxicity. […]
In the case of `CC(=O)OCCC(C)C`, the compound was classed as inactive.

`Cc1ccc(S(=O)(=O)O)cc1C`: the compound was called inactive. Consider `CN(C)c1ccc(Cc2ccc(N(C)C)cc2)cc1`, for which the outcome was inactive. For orientation: AC50 means the concentration giving half of the maximal activity seen. As to `O=C(OC[C@H]1O[C@@H](OC(=O)c2cc(O)c(O)c(OC(=O)c3cc(O)c(O)c(O)c3)c2)[C@H](OC(=O)c2cc(O)c(O)c(OC(=O)c3cc(O)c(O)c(O)c3)c2)[C@@H](OC(=O)c2cc(O)c(O)c(OC(=O)c3cc(O)c(O)c(O)c3)c2)[C@@H]1OC(=O)c1cc(O)c(O)c(OC(=O)c2cc(O)c(O)c(O)c2)c1)c1cc(O)c(O)c(OC(=O)c2cc(O)c(O)c(O)c2)c1`, the AC50 is 15.2 µM (active). With `CCn1nc(Cc2ccccc2)cc1C1CCN(C[C@H]2C[C@H](N(C)[C@@H](C(=O)O)C(C)C)C[C@@H]2c2cccc(F)c2)CC1`, the compound was called inactive.

As for `COc1ccc(/C=C/S(=O)(=O)NC(=O)c2ccc(C)cc2Cl)cc1`, the outcome was inactive.

Turning to `C=CC(=C)CCC=C(C)C`, the compound was called inactive. Take `CC(C)c1cccc(C(C)C)c1N1C(=O)c2ccc(O)cc2C1=O`: the AC50 is 29 µM (active). For the compound `CC(C)=CCCC(C)=CC=O`, the call was inactive. Consider `CCCN(C1CCN(C(=O)C2CCNCC2)CC1)[C@@H]1CCc2ccc(OC)cc2C1`, for which the AC50 was 76 µM (active). As for `C=CCCCCCCCCC(=O)O`, the compound was classed as inactive. Still for that read-out and setting: for `C[C@](N)(Cc1ccc(O)c(O)c1)C(=O)O` the value was “inactive”. In the case of `CC(=O)c1ccc2c(c1)[C@H](NC(=O)c1ccc(F)cc1)[C@@H](O)C(C)(C)O2`, the AC50 is 9.67 µM (active). On to `Nc1cccc(N)c1`, for which the outcome was inactive. Same read-out and setting: under `O=c1n(CC2CO2)c(=O)n(CC2CO2)c(=O)n1CC1CO1` (stereo not given) stands “inactive”. Still for that read-out and setting: under `O=C1CCCCCN1` stands “inactive”; under `O=P(OC(CCl)CCl)(OC(CCl)CCl)OC(CCl)CCl`, “inactive”; under `Nc1ccc(Nc2ccccc2)cc1`, “inactive”. For `CC(=O)OC[C@H]1O[C@@](COC(C)=O)(O[C@H]2O[C@H](COC(C)=O)[C@@H](OC(C)=O)[C@H](OC(C)=O)[C@H]2OC(C)=O)[C@@H](OC(C)=O)[C@@H]1OC(C)=O`, the result was inactive.

In the case of `CC(C)=CCCC(C)CCO` (stereo not given), the call was inactive.

As to `C1=CCCC=CCCC=CCC1`, the result was inactive. Turning to `O=C(NS(=O)(=O)/C=C/c1ccccc1)c1ccc(F)cc1Cl`, the AC50 is 4.56 µM (active). `CCCCCCCCCCCCc1ccccc1`: the compound was classed as inactive. With `CCCCCCc1ccc(O)cc1O`, the compound was called inactive.

Take `CC(C)=CCC/C(C)=C/CO`: the compound was called inactive. Turning to `O=C1OC(=O)C2C3C=CC(C3)C12` (stereo not given), the compound was called inactive. Still for that read-out and setting: for `CCCCC(CC)COC(=O)CCCCCCCCC(=O)OCC(CC)CCCC` (stereo not given) the value was “inactive”; for `NC(=O)NO`, “inactive”; for `CCCCC(CC)COC(=O)c1ccc(C(=O)OCC(CC)CCCC)cc1` (stereo not given), “inactive”.

On to `CC(C)CCCCCCOC(=O)c1ccc(C(=O)OCCCCCCC(C)C)c(C(=O)OCCCCCCC(C)C)c1`, for which the call was inactive. Still for that read-out and setting: for `Cc1c(-c2cccnc2)c2ccccc2n1CCCCC(=O)O` the value was “inactive”; for `Clc1nc(Cl)c(Cl)c(Cl)c1Cl`, “inactive”.

Consider `O=C1CCC(N2C(=O)c3ccccc3C2=O)C(=O)N1` (stereo not given), for which the call was inactive. Take `CC1=CC(=O)CC(C)(C)C1`: the call was inactive. As for `CCOC(=O)c1ccc(C2CCC(NC[C@H](O)COc3ccc(O)c(NS(C)(=O)=O)c3)CC2)cc1` (stereo not given in full), the compound was classed as inactive. The same measure, in the same setting: for `O=C(O)c1cc(N=Nc2ccc(S(=O)(=O)Nc3ccccn3)cc2)ccc1O` the value was “inactive”; for `CC/C(=C\C(=N/O)C(N)=O)C(C)[N+](=O)[O-]` (stereo not given), “inactive”; for `O=C(CCCCCCCCc1cccnc1)N1CCC(C=C(c2ccccc2)c2ccccc2)CC1`, “inactive”. Still for that read-out and setting: for `CCCCCCCCCCCCCCCO` the value was “inactive”; for `CC(C)(O)c1coc(S(=O)(=O)NC(=O)Nc2c3c(cc4c2CCC4)CCC3)c1`, “inactive”.
